# Experimental data reported in PubChem BioAssay (NCI).
# This is part of a sample that, as a whole, favours compounds with a hit. Of some 83,000 tested, about 20% had one in any assay.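 Activity criterion: percent growth below 10, measured after cells in 96-well plates were exposed to a single compound concentration for 48 hours.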 Values without a mark were called inactive. The source made the active and inactive calls.
# Test system: HL-60(TB) leukemia
# Test: NCI-60 one-dose screen, 48 h (100 = growth as untreated, 0 = no growth, -100 = all killed)
# Conditions: 10 µM unless noted
row,Compound,growth
1,CCN(CC)CCN1C(=O)c2c(c3c4cccnc4[nH]c3c3ccc4ccccc4c23)C1=O,56.2%
2,NS(=O)(=O)c1ccc(Nc2nc(N/N=C/c3c[nH]c4ccccc34)nc(Nc3ccccc3)n2)cc1,34.4%
3,Nc1n[nH]c2cccc(C#Cc3cccc(NC(=O)c4cccc(OC(F)(F)F)c4)c3)c12,17.7%
4,Cc1nc(-c2cc3ccccc3oc2=O)ccc1C(=O)/C=C/c1ccccn1,32.9%
5,C#C[C@]1(O)CC[C@H]2[C@@H]3CC=C4c5sc(Nc6cc(Cl)ccc6OC)nc5CC[C@]4(C)[C@H]3CC[C@@]21C,5.48% (active)
6,CCS(=O)(=O)Nc1ccc(C(=O)CC2(O)C(=O)Nc3ccccc32)cc1 (stereo not drawn),102%
7,COc1cc(NC2=C(Cl)C(=O)c3nc(C)ccc3C2=O)cc(OC)c1,-13.4% (active)
8,NC(N)=Nc1ccc(Oc2ccc(Nc3ccc(Cl)c(C(F)(F)F)c3)cc2)cc1,-33.8% (active)
